Data taken from PubChem BioAssay (NCATS).
Results filed as inconclusive are left out. Values without a mark were called inactive. Calls follow the shape of the dose curve; as a rule, active = well fitted inhibition curve with a large enough effect; inconclusive = small, poorly fitted or top-dose-only effect; inactive = flat fitted curve, though single readings scatter.

biological target: Calcium and integrin-binding protein 1 (Homo sapiens) (UniProt Q99828); experiment: Primary qHTS for Identification of Calcium Integrin Binding Protein 1 (CIB1) Competitor (AID 1508620); conditions: CIB1-GST / FITC-alphaIIb peptide fluorescence polarization; series mostly up to 114 µM; activity change, negative = inhibition: at the top concentration; also: top concentration of the series differs between compounds
How it was run: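 Fluorescence polarization competition: GST-tagged CIB1 (1 uM final) preincubated with compound 15 min at room temperature, then FITC-labelled alphaIIb peptide (100 nM final) added. After 15 min at room temperature, polarization read at Ex 480/Em 540.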
% is scaled to controls: 0 for no effect and ±100 for the full control effect.

Sequence of Calcium and integrin-binding protein 1 (Homo sapiens) (Q99828 whole entry, looked up): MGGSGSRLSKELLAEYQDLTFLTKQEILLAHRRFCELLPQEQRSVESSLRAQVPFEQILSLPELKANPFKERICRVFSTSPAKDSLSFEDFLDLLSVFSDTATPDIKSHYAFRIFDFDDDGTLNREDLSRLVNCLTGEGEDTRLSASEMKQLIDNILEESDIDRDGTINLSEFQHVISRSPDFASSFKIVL

SMILES	activity change, negative = inhibition
CC(C)C[C@H](C(=O)O)c1cc(-c2ccc(C(F)(F)F)cc2)cc(-c2ccc(C(F)(F)F)cc2)c1	6.58%
O=C1c2ccc(Nc3ccc(F)cc3F)cc2CCc2ccc(OCC(O)CO)cc21 (stereo unspecified)	-1.76%
CNCCCC1(c2ccccc2)OC(C)(C)c2ccccc21 (stereo unspecified)	5.73%
C[C@@H]1CCCN1CCc1cc2cc(-c3ccc(C#N)cc3)ccc2o1	1.28%
C/C(=N\N=C(N)N)c1cc(NC(=O)CCCCCCCCC(=O)Nc2cc(/C(C)=N/N=C(N)N)cc(/C(C)=N/N=C(N)N)c2)cc(/C(C)=N/N=C(N)N)c1	75.8%
N#Cc1ccc(COC[C@H]2O[C@@H](n3c(NCc4ccc(Cl)c(Cl)c4)nc4c(N)ncnc43)[C@H](O)[C@@H]2O)cc1	1.23% [at 57.7 µM]
CC1(C)C2CCC(CO[C@@H]3O[C@H](CO[C@@H]4OC[C@](O)(CO)[C@H]4O)[C@@H](O)[C@H](O)[C@H]3O)C1C2 (stereo partly specified)	-0.0035% [at 57.7 µM]
O=C(NCC1(N2CCN(c3ccccc3)CC2)CCOCC1)c1cccnc1Sc1ccccc1	4.99%
Fc1ccc(N2CCN(CCC3OCCc4ccccc43)CC2)cc1 (stereo unspecified)	-2.27%
O=C(Nc1ccc(N(Cc2ccsc2)C(=O)Cn2nnc3ccccc32)cc1)C1CC1	-5.75%
COc1ccccc1N1CCN(CC(C(=O)NC(C)(C)C)c2ccccc2)CC1 (stereo unspecified)	-5.09%
CC(=O)O[C@H]1[C@H](O)C[C@@]2(C)C(CC[C@]3(C)C2CC=C2C4CC(C)(C)CC[C@]4(C(=O)O)CC[C@]23C)C1(C)C (stereo partly specified)	-3.12% [at 57.7 µM]
COC(=O)C1=CO[C@@H](O[C@@H]2O[C@H](CO)[C@@H](O)[C@H](O)[C@H]2O)[C@H]2[C@@H]1C=C[C@]21C=C([C@H](C)OC(=O)/C=C/c2ccc(O)cc2)C(=O)O1	-4.82% [at 30.2 µM]
C=C1CC[C@@H]2[C@](C)(CO)[C@H](O)CC[C@@]2(C)[C@@H]1/C=C/C1=CCOC1=O	-0.699% [at 57.7 µM]
COc1ccc(-c2cc3onc(-c4ccncc4)c3c(=O)n2C)cc1	4.63%
C/C=C(/C)C(=O)OC1C=C2C3C(C)C(C)C(OC(=O)C(C)C(C)O)CC3(C)CCC2(C)C2(C)CC(OC(C)=O)C3C(C)(C)C(O)C(=O)CC3(C)C12 (stereo unspecified)	-3.23% [at 30.2 µM]
CCC(=O)N1CCOc2c(cc(-c3ccc(OC)c(OC)c3)cc2OC[C@H]2CCCN(C)C2)C1	-1.42%
CS(=O)(=O)Nc1ccc2oc3c(OC(F)F)ccc(C(=O)Nc4c(Cl)cncc4Cl)c3c2c1	-9.47%

SMILES	activity change, negative = inhibition
CC(O)(C(=O)C1CC1(CO)COC1OC(CO)C(O)C(O)C1O)C1C(O)CC2C3CC=C4CC(O)CC(O)C4(C)C3C(O)CC21C (stereo unspecified)	1.47% [at 30.2 µM]
C=C1C(=O)OC[C@@H]1C/C=C(\C)CC1CC(C)C(=O)O1 (stereo partly specified)	5.15%
CCCCNc1ncc(C(=O)NCc2ccc(-n3ccnc3)cc2)c(NC2CCC(O)CC2)n1 (stereo unspecified)	3.3%
CCCC(Nc1nc(-c2ccc(NC(=O)NCC)c(OC)c2)ncc1C)c1cccnc1 (stereo unspecified)	-5.37%
CN[C@@H]1[C@H](O[C@H]2[C@H](O[C@@H]3[C@@H](O)[C@H](O)[C@@H](N=C(N)N)[C@H](O)[C@H]3N=C(N)N)O[C@@H](C)[C@]2(O)CO)O[C@@H](CO)[C@H](O)[C@H]1O	2.69%
CN(C)c1ccnc2sc3c(=O)n(N4CCCCCC4)cnc3c12	-3.42%
CC1CCC(=O)CC(SCC(O)C(=O)O)CCC(=O)O1 (stereo unspecified)	-3.62%
C#Cc1cccc(Nc2nc3cc(C(=O)O)ccc3c3cncnc23)c1	-17.1%
Cn1ncc2cc(-c3cnc(N)c(Cl)c3N3CCC4(CCNC4=O)CC3)ccc21	-1.97%
Cc1cc(C)c2c(c1)C(N(Cc1cc(C(F)(F)F)cc(C(F)(F)F)c1)c1nnn(C)n1)CCCN2CC1CCC(C(=O)O)CC1 (stereo unspecified)	2.61%
CC(=O)C1(C)CCC2C3C=C(C)C4=CC(=O)CCC4(C)C3CCC21C (stereo unspecified)	1.38%
COc1ccc(S(=O)(=O)N2CCC[C@H]2C(=O)Nc2cc(C)cc(C)c2)cc1	-0.607%
Cc1ccccc1C(C(=O)NC1CCCCC1)N(C(=O)Cn1cnc2ccccc21)c1cccc(F)c1 (stereo unspecified)	9.23%
C=C1CCC2[C@](C)(CCC[C@@]2(C)C=O)[C@H]1CC/C(C)=C/CO (stereo partly specified)	-0.479%
CCC(CC)C(c1ccc(Nc2nc3ccccc3s2)cc1)n1cncn1 (stereo unspecified)	2.02%
CCc1c[nH]c2ncnc(N3CC[C@](N)(CNC(=O)c4ccc(F)cc4F)C3)c12	2.84%
CC(=O)OC1C(=O)C2C3OCC4=C3[C@@](C)(CC[C@@H]4O)CC[C@]2(C)[C@H]1C(C)C (stereo partly specified)	5.28% [at 57.7 µM]
OC1(CN2CCC(COc3noc4cccc(O[C@@H]5CCOC5)c34)CC2)CCOCC1	-2.54%
